Shown is part of a subset that was picked to be rich in hits.
AmpC inh no detg = qHTS Inhibitors of AmpC Beta-Lactamase (assay without detergent) | P00811 | AmpC nitrocefin hydrolysis, absorbance 480 nm, 0.0001% Triton | Potency, µM (top dose mostly 57.1 µM), usual class: inhibitors | 0.52% of 330,000 active | AID 485341, 2010; also: nearly all actives have a fitted effect of over 20% in size
Target sequence (P00811 whole entry, looked up): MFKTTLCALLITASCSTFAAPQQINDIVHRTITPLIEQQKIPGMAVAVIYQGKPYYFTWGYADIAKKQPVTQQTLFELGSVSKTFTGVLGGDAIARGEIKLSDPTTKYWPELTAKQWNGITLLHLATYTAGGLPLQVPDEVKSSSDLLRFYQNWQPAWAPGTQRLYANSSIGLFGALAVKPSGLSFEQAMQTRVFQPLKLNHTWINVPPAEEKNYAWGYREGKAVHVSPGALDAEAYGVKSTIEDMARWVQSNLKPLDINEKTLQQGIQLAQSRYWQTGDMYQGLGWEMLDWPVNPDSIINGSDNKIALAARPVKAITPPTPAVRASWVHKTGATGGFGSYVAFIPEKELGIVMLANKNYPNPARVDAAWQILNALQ
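20 mM phosphate pH 7.0 + 0.01% (detergent screen) or 0.0001% Triton X-100; 5.3 nM AmpC reagent; cpd preinc 15 min RT; nitrocefin (800 uM stock) to start; A480 q20 s × 4 min; Activity was normalised to no-enzyme and no-compound control wells.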
Cycloheximide cs = Cycloheximide Counterscreen for Small Molecule Inhibitors of Shiga Toxin; AID 2314, 2010; cell reporter, cycloheximide protein synthesis inhibition counterscreen; 12% of 300,000 active; max response, %; in the data active = max response mostly above about 13%, no sharp cut-off; inactive = mostly below about 14%; also: read at 38.3 µM for the half of the compounds with a filed dose
SARS PLP yeast = qHTS of Yeast-based Assay for SARS-CoV PLP; S. cerevisiae expressing SARS-CoV PLpro, growth rescue; Potency, µM (doses to about 32.9 µM), actives largely listed as activators; 0.19% of 330,000 active; calls by dose curve; also: nearly all actives have a fitted effect of over 55% in size
AMA1-RON2 inh = qHTS for Inhibitors of AMA1-RON; Towards Development of Antimalarial Drug Lead: Primary Screen | Plasmodium falciparum AMA1 (3D7) - RON2 peptide interaction | 0.2% of 360,000 active | Potency, µM (doses to about 58.2 µM), hits mostly inhibitors | AlphaScreen AMA1-biotinylated RON2 peptide binding | AID 720542, 2013; also: nearly all actives have a fitted effect of over 45% in size
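AMA1 (3D7) with his tag at 25 nM final met compounds first, then biotinylated RON2 peptide at 25 nM; detection used donor plus acceptor beads, 10 µg/mL apiece, read by AlphaScreen after 30 min at room temperature.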
AmpC inh detg = qHTS Inhibitors of AmpC Beta-Lactamase (assay with detergent). 0.041% of 370,000 active. AmpC hydrolysis of nitrocefin, absorbance 480 nm, 0.01% Triton. Potency, µM (doses to about 114 µM), usual class: inhibitors; also: nearly all actives have a fitted effect of over 25% in size
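AmpC (5.3 nM in the dispensed reagent) in 20 mM phosphate pH 7.0 with 0.01% (detergent screen) or 0.0001% Triton X-100 was preincubated with compounds for 15 min at room temperature. Nitrocefin was then added from an 800 uM solution, and hydrolysis was followed at 480 nm.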
Shiga toxin inh = A qHTS for Small Molecule Inhibitors of Shiga Toxin. Vero cells, Shiga toxin protein synthesis inhibition reporter. inhibition, % at 38.7 µM. 9.2% of 290,000 active; in the data active = inhibition mostly above about 28%, no sharp cut-off; inactive = mostly below about 43%
Hits are given with their value; 0 = inactive; ? = inconclusive; - = no result shown; + = active, no number; [ ] = remark or other dose. Unless noted, calls follow the shape of the dose curve; as a rule, active = well fitted curve in the direction sought with a large enough effect; inconclusive = small, poorly fitted or top-dose-only effect, or another doubt; inactive = no such curve, though single readings can be large; an effect the other way counts as inactive or inconclusive.

SMILES	AmpC inh no detg	Cycloheximide cs	SARS PLP yeast	AMA1-RON2 inh	AmpC inh detg	Shiga toxin inh
Cc1ccc(/C=N/Nc2nc(Cl)c(Cl)cc2Cl)s1	0	28	0	0	0	96
COC(=O)Cc1ccc(NC(=S)N2CCCC(CO)C2)cc1 (stereo not given)	0	0	0	0	0	0
Cc1cc(Cl)ccc1OC(C)C(=O)OCC(=O)Nc1ccc2[nH]c(=O)[nH]c2c1 (stereo not given)	0	-	0	0	0	-
Cc1ccccc1-n1ncc2c1CC(C)(C)CC2NC(=O)c1cn[nH]c1C (stereo not given)	0	0	0	0	0	0
O=C(COC(=O)c1ccccc1NCc1ccco1)Nc1ccc2c(c1)OCO2	0	27	0	0	0	62
COc1ccccc1N1CCN(c2ccc(-c3ccccc3)nn2)CC1	0	42	0	0	0	139
COc1ccc(-n2nc(C(=O)NCC(=O)N3CCC(C)CC3)c3ccccc3c2=O)c(OC)c1	0	16	0	0	0	0
COc1ccc(-n2nc(C(=O)NCCCN3CCCC3=O)c3c4ccccc4n(C)c3c2=O)cc1Cl	0	0	0	0	0	0
Cc1nn(C(=O)c2ccco2)c(C)c1Br	0	0	0	0	?	0
Cc1[nH]n(C(N)=S)c(=O)c1N=Nc1ccc2ccccc2c1	0	45.5	0	0	0	92.5
COc1cccc(C(=O)O/N=C(\N)c2ccncc2)c1OC	0	35.2	0	0	0	26.9
CCCCCCCCCCCCN1C/C(=C\C(=O)OCC)c2cc(C(F)(F)F)ccc2S1(=O)=O	0	0	0	0	0	0
O=C(NNC(=O)c1ccccc1Cl)c1ccco1	0	17	0	0	0	0
Oc1ccc(C2C(c3ccccc3)=NN=C(c3ccccc3F)N2O)c(O)c1 (stereo not given)	?	0	0	0	?	0
CCc1ccc(/C(C)=N/NC(=O)c2ccccn2)cc1	0	21	0	0	0	0
O=C(Cn1cnc2c(cnn2-c2ccccc2)c1=O)c1ccc(Cl)cc1	0	0	0	0	?	0
CSc1cccc(NC(=O)CN(C)S(=O)(=O)c2ccc3c(c2)n(C)c(=O)c(=O)n3C)c1	-	-	-	-	0	-
Cc1ccc(NC(=O)C(Nc2cccc(C)c2)c2ccccc2)cc1 (stereo not given)	0	22.5	0	0	?	0
COc1cc(NC(=S)NC(=O)c2c(OC)cccc2OC)ccc1NC(=O)c1cccs1	0	0	0	0	0	0
COc1cc(NC(=S)NCc2ccco2)cc(OC)c1	0	0	0	0	0	0
C[C@@H]1COC(=O)[C@H](NC(=O)OCC2c3ccccc3-c3ccccc32)C/C=C\C[C@@H](CC(=O)N(CCO)Cc2ccccc2)C(=O)N1	0	-	0	0	-	-
c1ccc(Nc2cccc(Nc3ccccc3)n2)cc1	0	34	0	0	0	55
CN(C)/C=C/C(=O)c1ccc(Cl)c([N+](=O)[O-])c1	0	20.5	0	0	0	0
Cc1cc(C)nc(SCC(=O)Nc2nc(-c3ccccc3)c(-c3ccccc3)o2)n1	0	0	0	0	0	0
COC(=O)c1c(-c2cc(OC)cc(OC)c2)sc2ccc(OC)cc12	0	-	0	0	-	-
SMILES	AmpC inh no detg	Cycloheximide cs	SARS PLP yeast	AMA1-RON2 inh	AmpC inh detg	Shiga toxin inh
CN1CCN(c2ccc(NC(=S)NC(=O)/C=C/c3ccco3)cc2)CC1	0	44	0	0	0	106
CCOc1ccc(NC(=O)CN2CCN(CC(=O)Nc3ccc(N(C)C)cc3)CC2)cc1	0	25.1	0	0	0	81.1
COCCCNC(=O)CCc1c(C)nc2c(-c3ccc(F)cc3)c(C)nn2c1C	0	0	0	0	0	0
CCCCn1c(N)c(N(CCC(C)C)C(=O)c2ccccc2-n2cnnn2)c(=O)[nH]c1=O	0	-	0	0	?	-
COCCn1c(C)cc(C(=O)COc2ccc(C)nc2[N+](=O)[O-])c1C	0	0	0	0	0	0
O=C(N/N=C/c1ccccn1)c1ccco1	0	47	0	0	0	71
COc1ccc(C(=O)N/N=C/c2ccc(OC(=O)c3cccs3)cc2)cc1	0	0	0	0	0	0
Nn1cnnc1SCC(=O)Nc1ccc(C2CCCCC2)cc1	0	50	0	0	0	81
CSc1nsc(SCC(=O)Nc2ccccc2)n1	0	40	0	0	0	0
Brc1ccc(-c2csc(N3CCOCC3)n2)cc1	0	63	0	0	0	136
COc1ccc2nc(/C=N/NC(=O)[C@H](C)NC(=O)OC(C)(C)C)ccc2c1	0	16	0	-	0	+
O=C(Nc1nnc(C2CCCCC2)s1)c1cccs1	0	28	0	0	0	0
O=C(Cn1cc(C(=O)C2CC2)c2ccccc21)NCc1ccccc1	0	34	0	0	0	53
Cc1ccc(NC(=O)c2ccc3c(c2)nnn3C)cc1	0	0	0	0	0	35
CCOC(=O)CNC(=O)c1ccc(SCC)cc1	0	36.8	0	0	0	83.2
COc1ccc(O)c(C(=O)c2coc(=N)c(C(=O)Nc3ccc(SC(F)F)cc3)c2)c1	14µM	0	0	0	0	0
Clc1ccc(Cc2noc(-c3cccs3)n2)cc1	0	53	0	0	0	93
O=C(Nc1cccc(OC(F)(F)F)c1)c1ccc(Br)o1	0	40	0	0	0	0
COc1ccc(C(=O)NNC(=O)C2(C)CC2(Br)Br)cc1 (stereo not given)	0	26	0	0	0	35
CCc1cc(Cn2nc(-c3ccccc3C)cc2C(=O)O)on1	0	-	0	0	0	-
COc1cccc(-n2ccnc2SCC(=O)Nc2nccs2)c1	0	21.4	0	0	0	0
CC(=O)c1ccc(N/C=C\C(=O)c2ccc(C)cc2)cc1	0	53.5	0	0	0	111.9
O=C(Nc1ccc(C(=O)O)cc1)/C(=C\c1ccc2c(c1)OCO2)NC(=O)c1ccc(Br)o1	0	0	0	0	0	0
CN(Cc1nc(-c2ccc(Cl)cc2)no1)C(=O)c1ccco1	0	12.2	0	0	0	0
O=C(CCCCCN1C(=O)c2ccccc2C1=O)NCCc1nc2ccccc2[nH]1	0	0	0	0	0	0
SMILES	AmpC inh no detg	Cycloheximide cs	SARS PLP yeast	AMA1-RON2 inh	AmpC inh detg	Shiga toxin inh
Cc1ccc(-c2cn3nc(C)c(C)nc3n2)cc1	0	24	0	0	0	32
CCOC(=O)C1=CCN(S(=O)(=O)c2ccccc2F)C1c1cccc(F)c1 (stereo not given)	-	-	-	0	-	-
O=[N+]([O-])c1ccc(SCc2ccco2)cc1N1CCOCC1	0	29	0	?	0	54
CCOC(=O)c1cc(C)n(CCc2ccccc2)c1C	0	22.0	0	0	0	0
COc1cccc(-c2nnc(-c3ccccc3[N+](=O)[O-])o2)c1	0	41.0	0	0	0	93.2
Cn1ccc2cc(S(=O)(=O)N3CCN(C(=O)Nc4ccc(F)cc4F)CC3)ccc21	-	-	-	-	0	-
CCCc1sc(N2CCCC(C(N)=O)C2)nc1-c1ccccc1 (stereo not given)	0	0	0	0	0	0
O=C(c1cccc(OCc2ccccc2)c1)N1CCOCC1	0	13	0	0	0	0
Cc1ccc(/C=N/NC(=O)c2ccc(Br)o2)s1	0	43	0	0	0	82
COc1ccccc1Nc1nc(-c2cccc([N+](=O)[O-])c2)cs1	0	46.7	0	0	0	0
CC(C)Oc1ccc(C(=O)Nc2cccc3cccnc23)cc1	0	26.9	0	0	0	59.3

Bioassay records as filed in PubChem BioAssay.
